Article PMC8384837, “Expanding the binding specificity for RNA recognition by a PUF domain”

Biological target: PUM1 PUF domain R4-TPA (Homo sapiens, UniProt Q14671 828-1176, N971T;H972P;Q975A)
Assay: yeast three-hybrid, YBZ-1, SC-Leu-His + 0.5 mM 3-AT, 4 days
Conditions: tags: N-Gal4 AD-HA kept; label: inside an RPR1-promoter hybrid RNA with tandem MS2 sites; ssRNA
How it was run: (§1)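 A centromeric plasmid in strain YBZ-1 co-expressed Pumilio-1 PUF domain libraries, randomized at the three base-contacting residues of each repeat, with matching RNA elements; the strain carries a LexA–MS2 coat fusion and a HIS3 reporter. After four days on SC-Leu (input) or SC-Leu-His + 0.5 mM 3-AT (selection), the repeat regions were PCR-amplified and Illumina-sequenced. The interaction score is the log change in variant frequency from input to selection, using log2 and a pseudocount of 1 where absent.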

Chain of PUM1 PUF domain R4-TPA (Q14671 828-1176 N971T/H972P/Q975A): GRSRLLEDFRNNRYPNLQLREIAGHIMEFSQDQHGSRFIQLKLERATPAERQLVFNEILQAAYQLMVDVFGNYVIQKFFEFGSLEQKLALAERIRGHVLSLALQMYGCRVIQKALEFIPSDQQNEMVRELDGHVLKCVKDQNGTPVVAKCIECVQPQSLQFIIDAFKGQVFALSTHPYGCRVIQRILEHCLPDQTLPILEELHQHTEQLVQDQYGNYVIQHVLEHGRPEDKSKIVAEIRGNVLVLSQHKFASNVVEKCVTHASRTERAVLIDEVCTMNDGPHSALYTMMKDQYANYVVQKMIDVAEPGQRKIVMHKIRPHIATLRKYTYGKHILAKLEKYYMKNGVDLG

For “GGCUAGAACUAGUGGAUCCCCCGGCGCCCGGCGGCUCGAGCCCGGGUAAGUGUAAAUAGUCUGCAUGCCGCCGGGCGCCAUGCCUGCAGGUCGACUCUAGAAAACAUG”, which binding signal is on record?
Its binding signal is 3.35 log2 enrichment (interaction score).

Which binding signal does the source give for “GGCUAGAACUAGUGGAUCCCCCGGCGCCCGGCGGCUCGAGCCCGGGUAAGUGUAUAUAGUCUGCAUGCCGCCGGGCGCCAUGCCUGCAGGUCGACUCUAGAAAACAUG” here?
Its binding signal is 4.12 log2 enrichment (interaction score).

How did the binding signal turn out when “GGCUAGAACUAGUGGAUCCCCCGGCGCCCGGCGGCUCGAGCCCGGGUAAGUGUACAUAGUCUGCAUGCCGCCGGGCGCCAUGCCUGCAGGUCGACUCUAGAAAACAUG” was run?
The binding signal was 3.56 log2 enrichment (interaction score).

Biological target: PUM1 PUF domain R3-TRV (Homo sapiens, UniProt Q14671 828-1176, C935T;Q939V)
Assay: as above
Conditions: tags: N-Gal4 AD-HA kept; label: inside an RPR1-promoter hybrid RNA with tandem MS2 sites; ssRNA
How it was run: as §1

With “GGCUAGAACUAGUGGAUCCCCCGGCGCCCGGCGGCUCGAGCCCGGGUAAGUGUAAGUAGUCUGCAUGCCGCCGGGCGCCAUGCCUGCAGGUCGACUCUAGAAAACAUG” as the sequence, how does the binding signal read?
The binding signal was 1.18 log2 enrichment (interaction score).

For “GGCUAGAACUAGUGGAUCCCCCGGCGCCCGGCGGCUCGAGCCCGGGUAAGUGUAAAUAGUCUGCAUGCCGCCGGGCGCCAUGCCUGCAGGUCGACUCUAGAAAACAUG”, which binding signal is on record?
The binding signal was 2.47 log2 enrichment (interaction score).

How did the binding signal turn out when “GGCUAGAACUAGUGGAUCCCCCGGCGCCCGGCGGCUCGAGCCCGGGUAAGUGUAAUUAGUCUGCAUGCCGCCGGGCGCCAUGCCUGCAGGUCGACUCUAGAAAACAUG” was run?
The binding signal was 2.79 log2 enrichment (interaction score).
